High-throughput results from PubChem.
PfHsp40 rescue – restores yeast growth despite PfHsp40 toxicity; S. cerevisiae expressing PfHsp40, growth rescue, ATP luminescence; growth rescue, % at 12.5 µM; 340,000 compounds, 0.68% hits; AID 504582; in the data active = growth rescue above about 28%, passing the limit was not always enough;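 also: yeast W303a lacking pdr1 and pdr3 grown in galactose medium; growth measured after three days at 30 °C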
PrPC TRFRET – cell surface PrPC inhibition, primary TR-FRET screen; P04156; TR-FRET read-out; inhibition, % at 13.8 µM; 370,000 compounds, 0.43% hits; AID 720596; in the data active = inhibition above about 24%; also: 0% = median of the test wells and 100% = reference compound wells
PrP 5UTR inh – inhibition of PrP 5' UTR reporter expression; cell-based PrP 5' UTR mRNA reporter, plate reader; inhibition, % (no concentration beside the values); 340,000 compounds, 0.35% hits; AID 488862; in the data active = inhibition above about 52%; also: 0 = median of the neutral control wells
Vc quorum ag – induces V. cholerae light production without autoinducers. V. cholerae BH1578 lux reporter, luminescence, 6 h. 350,000 compounds, 0.16% hits. activation, % at 18.7 µM; in the data active = activation mostly above about 9.7%, no sharp cut-off
SARS 3CLpro inh – SARS-CoV 3CLpro protease inhibition. P0C6X7. recombinant SARS-CoV 3CLpro, quenched FRET peptide cleavage. inhibition, % at 6 µM. 290,000 compounds, 0.14% hits; in the data active = inhibition above about 12%
SSB-PriA inh – inhibitors of Klebsiella pneumoniae PriA binding to SSB C-terminal tail. inhibition, % at 33 µM. AlphaScreen SSBct-PriA binding, biotinylated peptide. 430,000 compounds, 0.6% hits; in the data active = inhibition mostly above about 37%, no sharp cut-off; inactive = mostly below about 20%;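 also: plate controls were negative control peptide for no effect and reference peptide for full effect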
* hit, by the source's call. Rows were chosen to be rich in hits. Some 1.6% of all compounds tested hit in one or more screens of this group.

Screening CC(=O)Nc1cccc(OCc2ccc(F)cc2)c1 returned PfHsp40 rescue 69.8*, PrPC TRFRET -1.4, PrP 5UTR inh -31.2, Vc quorum ag -0.2, SARS 3CLpro inh 1.7 and SSB-PriA inh -4.8.
For COC(=O)c1ccc2c(=O)n(CCC(=O)NCCN3CCN(c4ccccc4)CC3)c(=S)[nH]c2c1 the results were SSB-PriA inh -4.0.
For COc1ccc(CCNC(=O)c2nnn(Cc3cccc(F)c3)c2N)cc1OC the results were SSB-PriA inh 3.0.
`CC1CCc2oc3c(cc(NS(=O)(=O)c4ccc(Br)cc4)c4ccccc43)c2C1` (stereo unspecified) gave SSB-PriA inh 37.0*.
For Cc1ccc(-c2cc(=O)n(CC(=O)N3CCOCC3)cn2)cc1 the results were SSB-PriA inh -1.0.
Screening CCCCCCCCCCCCN1[C@@H](CC(=O)O)c2cc(F)ccc2S1(=O)=O returned PfHsp40 rescue 49.2*, PrPC TRFRET -2.2, PrP 5UTR inh -4.7, Vc quorum ag -1.7 and SSB-PriA inh 8.2.
N#CC1(c2ccccc2)CCCN1C(=O)c1ccccc1Br (stereo unspecified) was read as PfHsp40 rescue 0.6, PrPC TRFRET -5.7, PrP 5UTR inh 3.3, Vc quorum ag inactive, SARS 3CLpro inh 4.9 and SSB-PriA inh -9.5.
COc1cc2cnc(-c3ccccc3)c(-c3cccc(C(F)(F)F)c3)c2cc1OC was read as PfHsp40 rescue 9.3, PrPC TRFRET 2.6, PrP 5UTR inh -1.3, Vc quorum ag -3.6 and SSB-PriA inh 45.0*.
For O=S(=O)(Nc1cnc(N2CCCC2)nc1)c1ccc(OC(F)(F)F)cc1 the results were SSB-PriA inh -2.0.
Screening Cc1ccc2oc(C(=O)NCc3ccc(S(N)(=O)=O)cc3)c(C)c2c1 returned SSB-PriA inh 0.0.
For Cc1nn(C(C)C(=O)NC2C(=O)N3C(C(=O)O)=C(CSc4nnnn4C)CSC23)cc1Cl (stereo unspecified) the results were PfHsp40 rescue -0.3, PrPC TRFRET 8.8, PrP 5UTR inh -9.0, Vc quorum ag 25.2*, SARS 3CLpro inh 7.6 and SSB-PriA inh -11.2.
`COc1ccc(-c2sc3ccccc3c2C#CCCO)cc1` gave PfHsp40 rescue 41.5*, PrPC TRFRET -8.1, PrP 5UTR inh -22.2, Vc quorum ag -1.0, SARS 3CLpro inh 1.5 and SSB-PriA inh -14.3.
CCC(=O)c1ccc(N2CCCC2)c(F)c1 was read as PfHsp40 rescue -0.9, PrPC TRFRET 0.8, PrP 5UTR inh -41.9, Vc quorum ag 0.9, SARS 3CLpro inh -0.8 and SSB-PriA inh -2.0.
For C(=N\Nc1nncc2ccccc12)/c1ccccn1 the results were PfHsp40 rescue 413.0*, PrPC TRFRET -7.2, PrP 5UTR inh 45.1, Vc quorum ag -0.1 and SARS 3CLpro inh -6.8.
Screening O=[N+]([O-])c1ccc(NNC(=S)NC2CCS(=O)(=O)C2)c([N+](=O)[O-])c1 (stereo unspecified) returned SSB-PriA inh 51.0*.
Screening C=CCNC(=O)C(=O)Nc1cccc(Cl)c1C returned SSB-PriA inh -4.0.
`COC(=O)c1ccc2nc(N)sc2c1` gave SSB-PriA inh 53.0*.
For Fc1ccc(Nc2nc(N/N=C/c3ccco3)nc(N3CCCCC3)n2)cc1 the results were PfHsp40 rescue 101.8*, PrPC TRFRET -0.3, PrP 5UTR inh -11.1, Vc quorum ag -0.2 and SARS 3CLpro inh 3.3.
`Cc1ccccc1NC(=O)CSc1ccc(-c2ccccn2)nn1` gave PfHsp40 rescue 380.9*, PrPC TRFRET -4.9, PrP 5UTR inh -3.5, Vc quorum ag inactive, SARS 3CLpro inh 1.4 and SSB-PriA inh 7.9.
CC(C)CCNC(=O)NC(=O)CSc1ccc(S(=O)(=O)N2CCOCC2)cn1 was read as PfHsp40 rescue -0.2, PrPC TRFRET 2.2, PrP 5UTR inh -5.0, Vc quorum ag 1.5 and SSB-PriA inh -2.4.
CCOc1ccc2nc(NC(=S)N(C)C)sc2c1 was read as PfHsp40 rescue 122.3*, PrPC TRFRET 0.2, PrP 5UTR inh -39.7, Vc quorum ag -0.5, SARS 3CLpro inh -3.0 and SSB-PriA inh 2.1.
CCOc1cc2c3c(c1)C1(OCCO1)C(=O)N3C(C)(C)CC2C (stereo unspecified) was read as PfHsp40 rescue 1.5, PrPC TRFRET -4.8, PrP 5UTR inh -13.4, Vc quorum ag -0.6, SARS 3CLpro inh -1.5 and SSB-PriA inh 0.1.
For Cc1oc(-c2ccccc2)cc1C(=O)Nc1ccccc1 the results were PfHsp40 rescue 0.8, PrPC TRFRET 2.0, PrP 5UTR inh -16.5, Vc quorum ag 16.7*, SARS 3CLpro inh 4.3 and SSB-PriA inh -15.4.
For O=C(CSC1=NNC(c2ccccn2)S1)Nc1ccc(C(F)(F)F)cc1 (stereo unspecified) the results were PfHsp40 rescue 2.9, PrPC TRFRET 7.4, PrP 5UTR inh -12.4, Vc quorum ag inactive, SARS 3CLpro inh -2.7 and SSB-PriA inh 24.5.
For CC1CC(=O)c2c(cc3c(-c4c(O)cc(O)c5c(O)c6c(cc45)OC(C)CC6=O)c(O)cc(O)c3c2O)O1 (stereo unspecified) the results were PfHsp40 rescue 102.0*, PrP 5UTR inh -28.5, Vc quorum ag -0.4, SARS 3CLpro inh -0.4 and SSB-PriA inh -4.0.
COCCN1CCCc2ccc(NC(=O)c3cc(C)cc(C)c3)cc21 was read as SSB-PriA inh 62.0*.
`O=C(CN1C(=O)COc2ccccc21)Nc1ccc(Cl)cc1` gave SSB-PriA inh 52.5*.
For O=S(=O)(c1ccccc1C(F)(F)F)N1CCN(c2ccc(-n3cccc3)nn2)CC1 the results were SSB-PriA inh -4.0.
CSc1cccc(NC(=O)Cn2nc(SC)c(-c3nc(-c4ccc(Cl)cc4)no3)c2N)c1 was read as SSB-PriA inh 9.0.
CC1=C(C(=O)OC2CCCC2)C(c2coc3ccccc3c2=O)C2=C(CC(C)(C)CC2=O)N1 (stereo unspecified) was read as PfHsp40 rescue 92.9*, PrPC TRFRET -5.0, Vc quorum ag inactive, SARS 3CLpro inh 5.2 and SSB-PriA inh -7.9.
O=C(NCc1ccccn1)C1CCCN(c2ccc(-c3ccco3)nn2)C1 (stereo unspecified) was read as SSB-PriA inh -5.0.
For CCCCCCCCN1[C@@H](CC(=O)OCC)c2ccc(C(F)(F)F)cc2S1(=O)=O the results were PfHsp40 rescue 38.0*, PrPC TRFRET 7.0, PrP 5UTR inh -23.4, Vc quorum ag inactive and SSB-PriA inh -19.0.
For Cc1cnc(NC(=O)CCNC(=O)c2ccccc2Cl)s1 the results were PfHsp40 rescue -1.8, PrPC TRFRET -1.3, PrP 5UTR inh -12.1, Vc quorum ag -0.3, SARS 3CLpro inh 1.7 and SSB-PriA inh -14.3.
COC(=O)c1c(SCC(=O)Nc2ccc(F)c(F)c2)[nH]c2ccccc2c1=O was read as SSB-PriA inh -16.0.
Nc1ccc(OCCCc2c(N)nc(N)nc2N)cc1 was read as PfHsp40 rescue 47.8*, PrPC TRFRET -2.3, PrP 5UTR inh -27.5, Vc quorum ag 0.6, SARS 3CLpro inh -3.4 and SSB-PriA inh -5.3.
Screening CCOc1cc2c3c(c1)C1(Nc4ccccc4S1)C(=O)N3C(C)(C)CC2C (stereo unspecified) returned PfHsp40 rescue 0.4, PrPC TRFRET -6.5, PrP 5UTR inh 8.0, Vc quorum ag -1.8, SARS 3CLpro inh 1.1 and SSB-PriA inh 39.9*.
